Bioassay records: PubChem, National Center for Advancing Translational Sciences (NCATS)
Shiga inhibitor: blocks Shiga toxin action in Vero cells; hit rate 9.2% among 290,000; inhibition, % at 38.7 µM; Vero cells, Shiga toxin protein synthesis inhibition reporter; AID 2315; in the data active = inhibition mostly above about 28%, no sharp cut-off; inactive = mostly below about 43%; also: 0% is about no effect
Cycloheximide cs: affects cycloheximide protein synthesis inhibition readout, counter-screen; AID 2314; hit rate 12% among 300,000; max response, %; cell reporter, cycloheximide protein synthesis inhibition counterscreen; in the data active = max response mostly above about 13%, no sharp cut-off; inactive = mostly below about 14%; also: read at 38.3 µM for the half of the compounds with a filed dose; 0% is about no effect
Pf growth 96h: P. falciparum growth inhibition at 96 hour, primary screen for plastid delayed-death inhibitors | P. falciparum luciferase reporter growth, 96 h | Potency, µM (top dose mostly 28.7 µM), inactives show at the top dose activity change, negative = inhibition, usual class: inhibitors | hit rate 6.9% among 320,000; also: potency is read from the fitted curve at half-maximal effect; % is scaled to controls: 0 for no effect and ±100 for the full control effect
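96 h incubation, 37 C, 5% CO2, of luciferase-reporter P. falciparum-infected RBCs (2% hematocrit, 0.05% parasitemia final) with test compounds; endpoint luminescence.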
AMA1 RON2 block: inhibitors of Plasmodium falciparum AMA1-RON2 interaction. AlphaScreen AMA1-biotinylated RON2 peptide binding. Potency, µM (highest dose often 58.2 µM), inactives show at the top dose activity change, negative = inhibition, hits mostly inhibitors. hit rate 0.2% among 360,000;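 also: potency is read from the fitted curve at half-maximal effect; 0% = vehicle wells and -100% = peptide control; nearly all actives have a fitted effect of over 45% in size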
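AMA1 (3D7) with his tag at 25 nM final met compounds first, then biotinylated RON2 peptide at 25 nM; detection used donor plus acceptor beads, 10 µg/mL apiece, read by AlphaScreen after 30 min at room temperature.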
SARS PLP yeast: blocks SARS-CoV papain-like protease in a yeast assay; S. cerevisiae expressing SARS-CoV PLpro, growth rescue; Potency, µM (titrated, usually from 32.9 µM), for inactives: at the highest dose activity, positive = growth rescue, most hits filed as activators; hit rate 0.19% among 330,000; calls by dose curve; also: potency is read from the fitted curve at half-maximal effect; 0% is about no effect; nearly all actives have a fitted effect of over 55% in size
Pf growth 48h: P. falciparum growth inhibition at 48 hours (one generation); P. falciparum luciferase growth in erythrocytes, 48 h; hit rate 5.9% among 310,000; Potency, µM (titrated, usually from 28.7 µM), without a hit: at the highest dose activity change, negative = inhibition, actives largely listed as inhibitors; also: potency is read from the fitted curve at half-maximal effect; % is scaled to controls: 0 for no effect and ±100 for the full control effect
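Cell-based growth assay: transgenic P. falciparum expressing firefly luciferase, cultured in red cells within RPMI 1640 containing 0.5% w/v Albumax, 24 mM bicarbonate and gentamycin. A drop in luciferase activity indicates inhibition.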
* marks the source's active call; other numbers are inactive results; i = inactive; ? = inconclusive; . = not tested or not shown; ! = not active in a repeat; [ ] = remark or other dose. The list is not random: actives were taken first. Their share in the collection is about 19%. Unless noted, calls follow the shape of the dose curve; as a rule, active = well fitted curve in the direction sought with a large enough effect; inconclusive = small, poorly fitted or top-dose-only effect, or another doubt; inactive = no such curve, though single readings can be large; an effect the other way counts as inactive or inconclusive.

SMILES	Shiga inhibitor	Cycloheximide cs	Pf growth 96h	AMA1 RON2 block	SARS PLP yeast	Pf growth 48h
COC(=O)c1c(N2C(=O)[C@H]3[C@@H](C2=O)[C@]2(C(=O)Nc4ccc(C)cc42)N2CCC[C@@H]32)sc(C)c1C	25.7	1.1	?	.	-2.4%	4.7%
O=[N+]([O-])c1ccc(CSc2nnc(SCc3ccc(Cl)cc3)s2)cc1	-7.9	1.4	?	-9.9%	30.9%	17.2%
O=C(/C=C/c1ccc(Cl)cc1)NC1CC2CCC1C2 (stereo not drawn)	128.8*	25.7*	2.0%	-3.2%	-3.3%	21.7%
OCCN1CCN(c2ncnc3c2ncn3[C@H]2CN(Cc3cccs3)C[C@@H](CO)O2)CC1	.	.	.	-3.9%	.	.
CCOC(=O)c1[nH]c(C)c(C(=O)O)c1C	-14.6	-8.2	-0.4%	.	-5.5%	.
Cc1ccc(S(=O)(=O)N2CCOCC2)cc1C(=O)OCC(=O)Nc1ccc(Cl)cn1	.	.	.	-8.8%	.	.
O=C(CCC(=O)N1CCOc2ccc(Cl)cc21)NCCCN1CCC(Cc2ccccc2)CC1	-7.0	-5.6	?	-4.1%	0.3%	?
CN(C)c1ccc(C=Cc2cnccn2)cc1	.	.	.	10.0%	.	.
Cc1ccc(-c2nc(N/N=C/c3cccnc3)c3ccccc3n2)cc1	22.4	20.0*	?	-1.3%	-33.6%	.
COc1cccc(C(=O)Nc2ccc(C(F)(F)F)n(C)c2=O)c1	50.5*	34.6*	243.7%	-12.7%	-29.8%	299.8%
O=C(Nc1nc2c(s1)CCCC2)c1cccc(S(=O)(=O)N2CCCc3ccccc32)c1	14.8	10.8	?	60.2%	5.5%	9.28µM*
Oc1ccc(Cl)cc1CNCc1ccc(F)c(F)c1	.	.	5.22µM*	55.2%	2.7%	3.29µM*
CC(=O)c1nnn(-c2c(F)cccc2F)c1C	18.5	12.2*	41.3%	-0.2%	-1.5%	78.1%
Cc1cc(C)cc(OCC(=O)OCCN2C(=O)c3ccccc3C2=O)c1	1.9	-5.7	-8.7%	17.1%	-0.1%	.
CC1=C(C(=O)N(C)C)CC(CC(=O)NC2CC2)C(=O)N1Cc1ccccc1 (stereo not drawn)	.	.	.	1.3%	.	.
O=C(Nc1ccccc1)c1cc([N+](=O)[O-])ccc1NC1CCCCC1	1.0	-0.1	?	-9.3%	-6.3%	8.28µM*
COc1ccc(NCc2ccc3c(c2)OCO3)cc1Cl	43.4*	21.8*	.	-19.0%	-10.1%	17.9%
CC(CCc1ccccc1)NC(=O)CSc1nc(N)cc(N)n1 (stereo not drawn)	-1.2	-3.0	-29.4%	-0.4%	-2.2%	-19.1%
O=C(c1ccc2ncsc2c1)N1CCN(c2ccccc2Cl)CC1	105.2*	19.7*	27.8%	0.0%	-0.5%	32.2%
Cc1cccc(NC(=S)NC(=O)CCc2ccccc2)c1C	22.2	18.2*	?	20.6%	9.6%	.
COc1ccc(C2=CSC3=C(C(=O)c4cccc(S(=O)(=O)N(C)C)c4)CCN23)cc1	10.1	3.3	8.28µM*	-0.3%	-6.7%	.
COc1cc(/C=C/C(=O)OCC(=O)NCCN2C(=O)CSC2=O)ccc1OCC#N	.	.	10.4µM*	7.4%	-1.3%	?
COc1cc(C(=O)NCC2CCCO2)ccc1OCc1ccc(Cl)cc1 (stereo not drawn)	.	.	?	-3.5%	-0.5%	?
CC[N+](C)(CC)CCOC(=O)C1c2ccccc2Oc2ccccc21	.	.	10.4µM*!	-18.1%	-1.6%	10.4µM*!
CCCCN(C)CCNC(=O)c1nn(-c2ccc(OC)cc2)c(=O)c2c1c1ccccc1n2C	-7.9	-5.4	2.62µM*	-4.0%	2.5%	?
SMILES	Shiga inhibitor	Cycloheximide cs	Pf growth 96h	AMA1 RON2 block	SARS PLP yeast	Pf growth 48h
O=C(Nc1ccccc1F)Oc1cccc(OC(=O)Nc2ccccc2F)c1	100.7*	45.5*	145.0%	-1.4%	-2.2%	127.1%
C=CCOc1ccc(CNCc2cccnc2)cc1OCC	-6.4	1.8	320.6%	-1.7%	3.6%	25.3%
CCCS/C(N)=N/N=C/c1cc(C)ccc1O	144.9*	41.5*	.	-1.9%	15.9%	270.3%
O=C(NCCc1ccccc1)c1cccs1	50.4	29.0*	164.3%	-7.0%	1.7%	.
COc1ccc2oc(C(=O)NCCC(C)C)c(C)c2c1	89.1	58.1*	178.5%	3.5%	-5.0%	i
O=C(CN(C(=O)Cn1nnc(-c2cccs2)n1)c1cnc2ccccc2c1)NCC1CCCO1 (stereo not drawn)	24.1	1.0	14.7µM*	-0.8%	18.5%	?
O=C(c1ccc(CSc2nc3ccncc3[nH]2)cc1)N1CCCCC1	-4.2	1.0	11.7µM*	-14.7%	-0.5%	33.0%
CCOc1ccc2nc(NC(=S)NCc3ccccc3)sc2c1	-0.1	9.9	4.15µM*	45.6%	23.7%	.
Cc1ccc(NC(=O)COC(=O)C2CC2)c(Br)c1	61.5*	40.3*	35.5%	-9.9%	0.4%	-0.4%
CN(C)c1ccc(NC(=O)CSCc2nc3c(nnn3Cc3ccc(F)cc3)c(=O)[nH]2)cc1	15.1	8.3	8.28µM*	5.6%	5.3%	-23.0%
Cc1cc(/C=C(/C#N)C(=O)O)c(C)n1-c1cccc2ccccc12	21.4	-3.2	2.5%	-2.4%	-0.2%	-10.7%
CCN(C(=O)COC(=O)c1cccc(NS(=O)(=O)c2ccc(F)c(F)c2)c1)C1CCS(=O)(=O)C1 (stereo not drawn)	-4.9	-1.6	0.8%	.	0.9%	-23.8%
CC(C(=O)N1CCCCC1)n1sc2ccccc2c1=O (stereo not drawn)	67.4*	31.3*	-0.4%	3.3%	-26.4%	111.3%
O=C1/C(=C/c2cccnc2)Sc2ccccc21	-1.8	13.5	7.38µM*	-11.3%	-12.6%	?
CSc1ncnc2c1ncn2CCCN1CCN(C(=O)C2CC2)CC1	.	.	.	-4.8%	.	.
COc1cc(C)nc(N(C)S(=O)(=O)c2ccccc2Cl)n1	1.7	-0.8	-3.0%	-7.3%	5.0%	-9.5%
CC1(C(=O)Nc2ccccc2F)CCN1C(=O)Cc1ccc(-c2ccccc2)cc1 (stereo not drawn)	.	.	.	0.7%	.	.
CC(=O)Nc1ccc2nc(NC(=O)COc3cccc(C)c3)sc2c1	-4.3	13.8	?	-0.7%	-0.1%	-9.7%
CCc1ccc(S(=O)(=O)NC(=S)NC2CCCCC2)cc1	-8.3	-1.7	?	75.4%	-1.6%	30.9%
